# Inconclusive results are not listed. Activity calls are given as the source filed them. The calls were made as follows, unless noted: active = hit-call score of the fitted dose curve at least 0.9, where 1 is the maximum; inactive = score below 0.9.
# Experiments:
# [1] = target: Hypoxia-inducible factor 1-alpha (Homo sapiens) (UniProt Q16665); assay: ATG_HIF1a_CIS: Attagene CIS-FACTORIAL HepG2 Assay for human Hypoxia Inducible Factor 1 (HIF1A) (AID 2282951); conditions: HepG2 Attagene cis-factorial HIF1a reporter transcription; actives raise or lower the signal
# Hypoxia-inducible factor 1-alpha (Homo sapiens), sequence (Q16665 whole entry, looked up): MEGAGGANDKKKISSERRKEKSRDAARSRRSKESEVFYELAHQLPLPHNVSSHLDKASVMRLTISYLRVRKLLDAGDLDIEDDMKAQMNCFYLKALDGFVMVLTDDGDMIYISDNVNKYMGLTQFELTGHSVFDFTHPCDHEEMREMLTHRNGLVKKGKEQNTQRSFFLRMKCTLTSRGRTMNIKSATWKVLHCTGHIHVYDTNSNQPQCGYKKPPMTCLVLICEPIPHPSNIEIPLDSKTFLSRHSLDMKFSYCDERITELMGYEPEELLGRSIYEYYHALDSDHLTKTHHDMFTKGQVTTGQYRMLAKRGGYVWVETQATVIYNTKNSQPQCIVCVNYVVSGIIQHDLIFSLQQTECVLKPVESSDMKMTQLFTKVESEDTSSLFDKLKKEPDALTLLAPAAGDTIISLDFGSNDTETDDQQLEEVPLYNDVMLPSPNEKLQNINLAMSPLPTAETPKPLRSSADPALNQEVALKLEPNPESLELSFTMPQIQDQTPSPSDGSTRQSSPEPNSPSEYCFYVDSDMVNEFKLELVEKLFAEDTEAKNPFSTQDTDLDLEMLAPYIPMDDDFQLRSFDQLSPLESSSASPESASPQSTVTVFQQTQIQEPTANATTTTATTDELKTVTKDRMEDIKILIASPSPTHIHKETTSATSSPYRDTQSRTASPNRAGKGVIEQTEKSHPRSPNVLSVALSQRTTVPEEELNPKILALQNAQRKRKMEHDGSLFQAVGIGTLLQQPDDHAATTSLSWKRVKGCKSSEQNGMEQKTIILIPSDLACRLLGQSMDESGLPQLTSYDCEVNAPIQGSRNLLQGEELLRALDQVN
# In short: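 After 24 h chemical exposure of reporter-transfected HepG2 cells, reporter cDNA was PCR-amplified, labelled by 6-FAM primer extension (2 min 95 C, 20 s 68 C, 10 min 72 C), HpaI-cut (2 h, 37 C) and analysed by CE.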
# [2] = target: Hepatocyte nuclear factor 6 (Homo sapiens) (UniProt Q9UBC0); assay: ATG_HNF6_CIS: Attagene CIS-FACTORIAL HepG2 Assay for human Hepatocyte Nuclear Factor 6 (HNF6) (AID 2282952); conditions: HepG2 Attagene cis-factorial HNF6 reporter transcription; actives raise or lower the signal
# Hepatocyte nuclear factor 6 (Homo sapiens), sequence (Q9UBC0 whole entry, looked up, the tested form may be a part): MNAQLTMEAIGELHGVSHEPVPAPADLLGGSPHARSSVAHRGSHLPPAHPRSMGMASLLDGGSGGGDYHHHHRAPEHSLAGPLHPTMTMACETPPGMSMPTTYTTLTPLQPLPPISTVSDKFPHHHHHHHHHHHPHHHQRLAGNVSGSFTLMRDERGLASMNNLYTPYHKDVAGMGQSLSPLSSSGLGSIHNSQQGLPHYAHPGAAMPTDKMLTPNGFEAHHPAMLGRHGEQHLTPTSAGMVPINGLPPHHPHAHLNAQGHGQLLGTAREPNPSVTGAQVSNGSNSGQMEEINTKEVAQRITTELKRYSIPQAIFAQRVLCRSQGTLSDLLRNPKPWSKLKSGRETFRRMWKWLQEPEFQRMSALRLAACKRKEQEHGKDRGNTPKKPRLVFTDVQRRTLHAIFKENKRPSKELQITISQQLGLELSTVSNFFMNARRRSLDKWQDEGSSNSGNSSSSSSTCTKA
# In short: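 Reporter mRNA induction or loss in HepG2 after 24 h exposure; transient cis-MRTU transfection; fragments quantified by capillary electrophoresis; bidirectional analysis, DMSO as negative control.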
# [3] = target: Heat shock factor protein 1 (Homo sapiens) (UniProt Q00613); assay: ATG_HSE_CIS: Attagene CIS-FACTORIAL HepG2 Assay for human Heat Shock Transcription Factor 1 (HSE) (AID 2282953); conditions: HepG2 HSE cis-reporter, Attagene RNA transcription; actives raise or lower the signal
# Heat shock factor protein 1 (Homo sapiens), sequence (Q00613 whole entry, looked up, the tested form may be a part): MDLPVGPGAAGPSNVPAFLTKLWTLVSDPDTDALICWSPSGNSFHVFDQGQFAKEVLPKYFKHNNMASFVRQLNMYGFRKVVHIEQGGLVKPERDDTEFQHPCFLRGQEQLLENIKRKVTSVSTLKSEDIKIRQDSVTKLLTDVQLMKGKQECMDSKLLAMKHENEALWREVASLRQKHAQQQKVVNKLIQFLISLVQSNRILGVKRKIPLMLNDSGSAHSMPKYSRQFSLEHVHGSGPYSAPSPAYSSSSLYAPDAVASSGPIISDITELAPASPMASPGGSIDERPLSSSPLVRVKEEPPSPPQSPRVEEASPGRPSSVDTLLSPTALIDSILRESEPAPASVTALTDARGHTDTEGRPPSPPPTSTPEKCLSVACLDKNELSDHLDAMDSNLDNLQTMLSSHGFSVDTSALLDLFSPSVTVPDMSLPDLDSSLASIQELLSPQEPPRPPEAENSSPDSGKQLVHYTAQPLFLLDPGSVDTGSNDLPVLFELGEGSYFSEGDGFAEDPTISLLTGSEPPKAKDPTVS
# In short: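 Cells were transfected with cis-element-driven reporter constructs, dosed for 24 h, then total RNA was reverse-transcribed and reporter cDNA amplified, FAM-labelled and digested with HpaI. Fragments were resolved by capillary electrophoresis; gain or loss was fitted against DMSO.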
# [4] = ATG_MRE_CIS: Attagene CIS-FACTORIAL HepG2 Assay for human Metal Responsive Element (MRE) (AID 2282954); conditions: HepG2 MRE cis-reporter transcription, Attagene multiplex; actives raise or lower the signal
# In short: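 HepG2 cells transiently transfected with cis-element-driven reporter units; mRNA measured 24 h after dosing. Reporter transcripts quantified by RT-PCR, FAM labelling, HpaI digestion and capillary electrophoresis; bidirectional fit versus DMSO.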
# [5] = ATG_PBREM_CIS: Attagene CIS-FACTORIAL HepG2 Assay for human Phenobarbital-responsive Enhancer Module (PBREM) (AID 2282955); conditions: HepG2 PBREM cis-reporter, Attagene multiplexed transcription; actives raise or lower the signal
# In short: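 Measures endogenous factor action on a phenobarbital-responsive enhancer module. HepG2 transiently carrying cis reporters, 24 h treatment, mRNA read-out by RT-PCR plus capillary electrophoresis.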
# [6] = target: Paired box protein Pax-6 (Homo sapiens) (UniProt P26367); assay: ATG_Pax6_CIS: Attagene CIS-FACTORIAL HepG2 Assay for human Paired Box 6 (PAX6) (AID 2282956); conditions: HepG2 CIS-FACTORIAL PAX6 reporter transcription, RNA readout; actives raise or lower the signal
# Paired box protein Pax-6 (Homo sapiens), sequence (P26367 whole entry, looked up): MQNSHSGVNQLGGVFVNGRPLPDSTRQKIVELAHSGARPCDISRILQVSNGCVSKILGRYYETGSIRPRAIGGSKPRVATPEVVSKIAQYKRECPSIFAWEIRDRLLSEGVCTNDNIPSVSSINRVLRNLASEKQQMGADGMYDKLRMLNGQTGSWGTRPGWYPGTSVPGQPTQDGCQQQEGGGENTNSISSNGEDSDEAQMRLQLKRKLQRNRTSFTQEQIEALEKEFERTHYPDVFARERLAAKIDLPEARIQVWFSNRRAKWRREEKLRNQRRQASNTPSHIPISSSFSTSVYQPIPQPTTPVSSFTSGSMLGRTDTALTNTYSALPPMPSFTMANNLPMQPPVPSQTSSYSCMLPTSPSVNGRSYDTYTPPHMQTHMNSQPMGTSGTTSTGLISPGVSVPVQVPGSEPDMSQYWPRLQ
# In short: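 Multiplexed cis-reporter HepG2 system; 24 h treatment; reporter mRNA read by RT-PCR/CE fluorescence; bidirectional fit vs DMSO.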
# [7] = ATG_PXRE_CIS: Attagene CIS-FACTORIAL HepG2 Assay for human Pregnane X Receptor Element (PXRE) (AID 2282957); conditions: HepG2 Attagene CIS-FACTORIAL PXRE reporter, mRNA; actives raise or lower the signal
# In short: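 Transiently transfected HepG2 cells were dosed and incubated for 24 h. RNA was then isolated, DNase-treated, reverse-transcribed and reporter sequences amplified. Labeled, HpaI-digested fragments were quantified by capillary electrophoresis against DMSO.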
# [8] = ATG_PPRE_CIS: Attagene CIS-FACTORIAL HepG2 Assay for human Peroxisome Proliferator-activated Response Element (PPRE) (AID 2282958); conditions: HepG2 PPRE cis-element reporter, Attagene transcription factor profiling; actives raise or lower the signal
# In short: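 PPRE activity in HepG2: transient cis-reporter transfection, 24 h compound incubation, reporter mRNA by RT-PCR and CE fluorescence; gain/loss fitted against DMSO.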
# [9] = ATG_RORE_CIS: Attagene CIS-FACTORIAL HepG2 Assay for human RAR-related Orphan Receptor Element (RORE) (AID 2282959); conditions: HepG2 Attagene cis-factorial RORE reporter, mRNA; actives raise or lower the signal
# In short: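 A 24-hour exposure of transfected HepG2 hepatoma cells precedes RNA isolation and reporter RT-PCR. Labeled products are digested with HpaI and resolved by capillary electrophoresis, with gain or loss of signal scored relative to DMSO.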
# [10] = ATG_Sox_CIS: Attagene CIS-FACTORIAL HepG2 Assay for human SRY-box transcription factor (SOX) (AID 2282960); conditions: HepG2 Attagene cis-factorial SOX reporter, mRNA; actives raise or lower the signal
# In short: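 HepG2, cis reporter units, 24 h exposure. Reporter mRNA: RT-PCR → FAM labelling → HpaI → CE fluorescence. Bidirectional fit vs DMSO.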
# [11] = target: Transcription factor Sp1 (Homo sapiens) (UniProt P08047); assay: ATG_Sp1_CIS: Attagene CIS-FACTORIAL HepG2 Assay for human Specificity Protein 1 (Sp1) (AID 2282961); conditions: HepG2 Sp1 cis-reporter transcription, actives raise or lower the signal
# Transcription factor Sp1 (Homo sapiens), sequence (P08047 whole entry, looked up, the tested form may be a part): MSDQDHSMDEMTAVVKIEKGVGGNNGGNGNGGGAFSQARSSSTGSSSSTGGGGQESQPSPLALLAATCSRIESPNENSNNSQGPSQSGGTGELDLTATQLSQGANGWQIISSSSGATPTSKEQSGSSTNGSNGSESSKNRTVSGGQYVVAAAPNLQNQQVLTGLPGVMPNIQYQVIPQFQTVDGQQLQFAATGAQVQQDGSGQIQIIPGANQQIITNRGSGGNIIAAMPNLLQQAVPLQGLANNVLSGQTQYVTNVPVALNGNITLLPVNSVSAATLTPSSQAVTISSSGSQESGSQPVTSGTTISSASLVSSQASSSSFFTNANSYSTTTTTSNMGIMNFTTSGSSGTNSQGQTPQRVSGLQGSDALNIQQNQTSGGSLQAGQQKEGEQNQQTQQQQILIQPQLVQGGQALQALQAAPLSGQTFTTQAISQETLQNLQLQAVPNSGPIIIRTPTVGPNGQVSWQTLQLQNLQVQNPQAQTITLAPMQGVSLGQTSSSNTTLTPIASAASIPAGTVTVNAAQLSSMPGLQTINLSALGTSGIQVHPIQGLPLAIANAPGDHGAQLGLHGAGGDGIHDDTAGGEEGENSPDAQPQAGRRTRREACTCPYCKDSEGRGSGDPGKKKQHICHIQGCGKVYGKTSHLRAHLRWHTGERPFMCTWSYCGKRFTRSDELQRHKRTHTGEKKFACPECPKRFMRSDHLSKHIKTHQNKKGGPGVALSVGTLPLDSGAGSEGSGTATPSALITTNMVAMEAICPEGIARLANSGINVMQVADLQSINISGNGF
# In short: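 Liver-derived HepG2 cells, cis-element reporter library, 24 h treatment; RNA isolated, cDNA amplified with reporter-specific primers, FAM-labeled fragments sized on capillary analyzer. DMSO baseline, bidirectional curve fit.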
# [12] = ATG_SREBP_CIS: Attagene CIS-FACTORIAL HepG2 Assay for human Sterol Regulatory Element Binding (SREBP) (AID 2282962); conditions: HepG2 Attagene cis-factorial SREBP reporter, mRNA; actives raise or lower the signal
# In short: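 mRNA induction of transfected cis-promoter reporters in HepG2 cells, 24 h post-dose. Detection: RT-PCR with 6-FAM-labelled products, HpaI digest, capillary electrophoresis. DMSO served as negative control and baseline.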
# [13] = target: Signal transducer and activator of transcription 3 (Homo sapiens) (UniProt P40763); assay: ATG_STAT3_CIS: Attagene CIS-FACTORIAL HepG2 Assay for human Signal Transducer and Activator of Transcription 3 (STAT3) (AID 2282963); conditions: HepG2, Attagene cis-factorial STAT3 reporter transcription; actives raise or lower the signal
# Signal transducer and activator of transcription 3 (Homo sapiens), sequence (P40763 whole entry, looked up): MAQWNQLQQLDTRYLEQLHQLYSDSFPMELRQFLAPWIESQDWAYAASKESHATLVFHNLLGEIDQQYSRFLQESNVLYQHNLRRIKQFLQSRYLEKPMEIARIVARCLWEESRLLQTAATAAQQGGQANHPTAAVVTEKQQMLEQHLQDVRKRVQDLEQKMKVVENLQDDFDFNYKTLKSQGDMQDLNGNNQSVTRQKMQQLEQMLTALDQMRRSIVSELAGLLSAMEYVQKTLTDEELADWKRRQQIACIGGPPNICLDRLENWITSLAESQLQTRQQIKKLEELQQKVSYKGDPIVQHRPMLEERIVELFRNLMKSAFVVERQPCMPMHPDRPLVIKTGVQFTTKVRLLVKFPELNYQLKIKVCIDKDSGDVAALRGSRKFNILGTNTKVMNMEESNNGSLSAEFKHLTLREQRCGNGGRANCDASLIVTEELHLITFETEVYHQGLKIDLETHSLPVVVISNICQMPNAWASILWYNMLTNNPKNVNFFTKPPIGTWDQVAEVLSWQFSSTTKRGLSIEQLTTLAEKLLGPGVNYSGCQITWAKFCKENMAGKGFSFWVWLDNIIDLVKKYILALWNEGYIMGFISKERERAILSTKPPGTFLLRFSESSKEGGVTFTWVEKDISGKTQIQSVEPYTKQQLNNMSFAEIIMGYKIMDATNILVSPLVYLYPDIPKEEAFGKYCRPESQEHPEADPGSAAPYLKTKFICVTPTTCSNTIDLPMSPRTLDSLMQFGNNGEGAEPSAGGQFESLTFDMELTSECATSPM
# In short: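 HepG2 cells transiently transfected with multiple cis-element-driven reporter units report endogenous transcription factor activity. After 24 h compound exposure, reporter mRNA is measured by RT-PCR, 6-FAM labelling, HpaI digestion and capillary electrophoresis. Fitted bidirectionally versus DMSO.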
# [14] = ATG_TA_CIS: Attagene CIS-FACTORIAL HepG2 Assay for human TA Basal Promoter (AID 2282964); conditions: HepG2 Attagene CIS-factorial TA basal promoter reporter; actives raise or lower the signal
# In short: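 Steps: transfect HepG2 with MRTUs; dose 24 h; isolate RNA, DNase-treat, reverse-transcribe; PCR and FAM-label reporter cDNA; digest with HpaI 2h at 37 C; run capillary electrophoresis. Activity fitted both directions against DMSO.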
# [15] = ATG_TCF_b_cat_CIS: Attagene CIS-FACTORIAL HepG2 Assay for human T-Cell-Factor with beta-catenin (TCF/b-cat) (AID 2282965); conditions: HepG2 TCF/beta-catenin cis-reporter transcription, actives raise or lower the signal
# In short: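 HepG2, transient MRTU transfection, cis-element-driven reporters (endogenous TFs). 24 h compound exposure. Readout: reporter mRNA by RT-PCR + 6-FAM primer extension, HpaI digest, capillary electrophoresis. Gain/loss fit vs DMSO baseline.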
# [16] = ATG_TAL_CIS: Attagene CIS-FACTORIAL HepG2 Assay for human TAL Basal Promoter (AID 2282966); conditions: HepG2 Attagene cis-factorial TAL promoter reporter; actives raise or lower the signal;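 also: background control endpoint measuring basal TAL promoter reporter mRNA not a specific factor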
# In short: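 Readout: reporter mRNA, fluorescence by CE. System: HepG2, transient multi-reporter transfection, endogenous TF activity. Exposure: 24 h. Analysis: bidirectional, DMSO-normalized; background control.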
# [17] = ATG_TGFb_CIS: Attagene CIS-FACTORIAL HepG2 Assay for human Transforming Growth Factor (TGF) (AID 2282967); conditions: HepG2 Attagene CIS TGFb reporter, mRNA transcription; actives raise or lower the signal
# In short: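 Cells were dosed for 24 hours, after which total RNA was reverse-transcribed and reporter sequences amplified, labeled and sized by capillary electrophoresis. Activity was fitted in both directions against DMSO.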
# [18] = ATG_VDRE_CIS: Attagene CIS-FACTORIAL HepG2 Assay for human Vitamin D Receptor Element (VDRE) (AID 2282968); conditions: HepG2 VDRE cis-reporter transcription, actives raise or lower the signal
# In short: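 Transiently transfected HepG2 cells carrying cis-regulated reporter transcription units were exposed for 24 h. Reporter mRNA was measured by RT-PCR with fluorescent labelling and capillary electrophoresis, and fitted in both directions against DMSO.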
# [19] = target: Nuclear receptor subfamily 1 group I member 3 (Homo sapiens) (UniProt Q14994); assay: ATG_CAR_TRANS: Attagene TRANS-FACTORIAL HepG2 Assay for human Constitutive Androstane Receptor (CAR) (AID 2282969; active = hit-call score of the fitted dose curve at least 0.9, where 1 is the maximum;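 also: activators raise reporter mRNA above DMSO so AC50 marks induction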); conditions: HepG2 Attagene TRANS-FACTORIAL CAR reporter
# Nuclear receptor subfamily 1 group I member 3 (Homo sapiens), sequence (Q14994 whole entry, looked up, the tested form may be a part): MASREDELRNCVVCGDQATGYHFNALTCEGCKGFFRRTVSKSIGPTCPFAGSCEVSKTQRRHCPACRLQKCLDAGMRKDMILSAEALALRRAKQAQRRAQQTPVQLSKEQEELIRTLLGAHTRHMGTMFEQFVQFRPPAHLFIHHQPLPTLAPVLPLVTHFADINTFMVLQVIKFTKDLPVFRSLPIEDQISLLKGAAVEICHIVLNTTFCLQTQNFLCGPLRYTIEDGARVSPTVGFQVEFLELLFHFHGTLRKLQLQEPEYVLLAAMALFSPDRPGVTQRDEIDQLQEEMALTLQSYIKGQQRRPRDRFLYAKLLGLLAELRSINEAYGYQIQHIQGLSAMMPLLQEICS
# In short: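 HepG2 cells transiently transfected with GAL4-UAS reporter units; TRANS format reads activity of exogenous chimeric NR-Gal4 protein. After 24 h dosing, reporter mRNA quantified by RT-PCR, 6-FAM labelling and capillary electrophoresis; gain of signal fitted against DMSO.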
# [20] = target: Estrogen receptor (Homo sapiens) (UniProt P03372); assay: ATG_ERa_TRANS: Attagene TRANS-FACTORIAL HepG2 Assay for human Estrogen Receptor alpha (ERa) (AID 2282970; active = hit-call score of the fitted dose curve at least 0.9, where 1 is the maximum); conditions: HepG2 Attagene TRANS ERa GAL4 reporter, mRNA
# Estrogen receptor (Homo sapiens), sequence (P03372 whole entry, looked up, the tested form may be a part): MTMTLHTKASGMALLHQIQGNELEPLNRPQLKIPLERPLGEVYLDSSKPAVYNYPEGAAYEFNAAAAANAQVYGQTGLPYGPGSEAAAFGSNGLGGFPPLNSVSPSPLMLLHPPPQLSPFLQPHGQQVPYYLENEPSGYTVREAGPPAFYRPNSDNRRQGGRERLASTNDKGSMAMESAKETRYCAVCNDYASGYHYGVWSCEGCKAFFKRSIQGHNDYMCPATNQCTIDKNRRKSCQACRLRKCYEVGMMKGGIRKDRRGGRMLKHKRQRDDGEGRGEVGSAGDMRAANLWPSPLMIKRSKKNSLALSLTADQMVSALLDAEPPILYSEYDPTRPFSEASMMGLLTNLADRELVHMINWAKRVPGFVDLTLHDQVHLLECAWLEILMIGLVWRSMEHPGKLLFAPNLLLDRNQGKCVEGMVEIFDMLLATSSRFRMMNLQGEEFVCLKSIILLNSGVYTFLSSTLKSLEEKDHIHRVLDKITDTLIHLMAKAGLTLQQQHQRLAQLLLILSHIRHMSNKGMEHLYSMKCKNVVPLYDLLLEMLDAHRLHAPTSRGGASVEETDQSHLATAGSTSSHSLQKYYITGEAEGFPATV
# In short: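 Transactivation via ERa-Gal4 chimera in HepG2; 24 hour incubation; reporter mRNA detected by fluorescence RT-PCR and capillary electrophoresis.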
structure (smiles),measurement,setting,value
CC(F)(F)CC(F)(F)F,outcome,[1],inactive
same,outcome,[2],inactive
same,outcome,[3],inactive
same,outcome,[4],inactive
same,outcome,[5],inactive
same,outcome,[6],inactive
same,outcome,[7],inactive
same,outcome,[8],inactive
same,outcome,[9],inactive
same,outcome,[10],inactive
same,outcome,[11],inactive
same,outcome,[12],inactive
same,outcome,[13],inactive
same,outcome,[14],inactive
same,outcome,[15],inactive
same,outcome,[16],inactive
same,outcome,[17],inactive
same,outcome,[18],inactive
CCCCS(=O)(=O)Cl,outcome,[1],inactive
same,outcome,[2],inactive
same,outcome,[3],inactive
same,outcome,[4],inactive
same,outcome,[5],inactive
same,outcome,[6],inactive
same,outcome,[7],inactive
same,outcome,[8],inactive
same,outcome,[9],inactive
same,outcome,[10],inactive
same,outcome,[11],inactive
same,outcome,[12],inactive
same,outcome,[13],inactive
same,outcome,[14],inactive
same,outcome,[15],inactive
same,outcome,[16],inactive
same,outcome,[17],inactive
same,outcome,[18],inactive
same,outcome,[19],inactive
CCCSP(=S)(OCC)Oc1ccc(SC)cc1 (stereo not drawn),outcome,[1],inactive
same,outcome,[2],inactive
same,outcome,[3],inactive
same,outcome,[4],inactive
same,AC50,[5],2.14 µM (active)
same,outcome,[6],inactive
same,AC50,[7],2.92 µM (active)
same,outcome,[8],inactive
same,outcome,[9],inactive
same,outcome,[10],inactive
same,outcome,[11],inactive
same,outcome,[12],inactive
same,outcome,[13],inactive
same,outcome,[14],inactive
same,outcome,[15],inactive
same,outcome,[16],inactive
same,AC50,[17],100 µM (active)
same,AC50,[18],4.63 µM (active)
same,outcome,[19],inactive
same,AC50,[20],4.92 µM (active)
BrCc1ccc(Br)cc1,outcome,[1],inactive
same,outcome,[2],inactive
same,outcome,[3],inactive
same,outcome,[4],inactive
same,outcome,[5],inactive
same,outcome,[6],inactive
same,outcome,[7],inactive
same,outcome,[8],inactive
same,outcome,[9],inactive
same,outcome,[10],inactive
same,outcome,[11],inactive
same,outcome,[12],inactive
same,outcome,[13],inactive
same,outcome,[14],inactive
same,outcome,[15],inactive
same,outcome,[16],inactive
same,outcome,[17],inactive
same,outcome,[18],inactive
Cc1c([N+](=O)[O-])c(C)c([N+](=O)[O-])c(C(C)(C)C)c1[N+](=O)[O-],outcome,[1],inactive
same,outcome,[2],inactive
same,outcome,[3],inactive
same,AC50,[4],64.1 µM (active)
same,outcome,[5],inactive
same,outcome,[6],inactive
same,AC50,[7],1.54 µM (active)
same,outcome,[8],inactive
same,outcome,[9],inactive
same,outcome,[10],inactive
same,outcome,[11],inactive
same,outcome,[12],inactive
same,outcome,[13],inactive
same,outcome,[14],inactive
same,outcome,[15],inactive
same,outcome,[16],inactive
same,outcome,[17],inactive
same,AC50,[18],1.84 µM (active)
same,outcome,[19],inactive
same,AC50,[20],7.73 µM (active)
CC(C)[N+](=O)[O-],outcome,[1],inactive
same,outcome,[2],inactive
same,outcome,[3],inactive
same,outcome,[4],inactive
same,outcome,[5],inactive
same,outcome,[6],inactive
same,outcome,[7],inactive
same,outcome,[8],inactive
same,outcome,[9],inactive
same,outcome,[10],inactive
same,outcome,[11],inactive
same,outcome,[12],inactive
same,outcome,[13],inactive
same,outcome,[14],inactive
same,outcome,[15],inactive
same,outcome,[16],inactive
same,outcome,[17],inactive
same,outcome,[18],inactive

# Reference: PubChem BioAssay (EPA / NIEHS)
